# The supplement of paper PMC8728848
# This excerpt belongs to a sample that is enriched for the strongest signals.
# B1: Epa23 (Candida glabrata) (protein)
# chain: MGSSHHHHHHSSGLVPRGSHMIPNPFEGTINNFPSGCSPNHGLYNRGLTMELYNYSYIHPQSIQSYFNTSTLKKMEKGQCWDPSYLDVNYPRTGYKTHNRFAKVNGIDGILDFEFNPTRSCVPSKGQLPQNYNYPLQFTLSNFTMLLYGYFKPKVTAKHTFTIFADDLLFLNFGAGNAFDCCQQQDTIDDFGNYQAYALWGSDTQQNTLTVNLDANIYYPIRMFYNNRDFKGALNMYFTTDESNTKINDFSGYLFNIPDSSEGCPAHISYETECGNVSG
# Key:
# Assay in all cases: glycan array binding signal (z-score within array); higher = stronger binding
# Details in all cases: glycan notation: IUPAC condensed, linker removed
# [1] = target: Fuc(a1-2)[GalNAc(a1-3)]Gal(b1-3)GlcNAc(b1-3)GalNAc
# How it was run: (§1)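 Columns mapping to the same glycan were averaged after glycan names were converted to IUPAC-condensed notation. The data come from 3228 arrays in the Consortium for Functional Glycomics database, limited to those with an available protein sequence. Binding is reported as a within-array Z-score averaged across arrays of one protein sequence and across linkers.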
# [2] = target: Fuc(a1-2)[GalNAc(a1-3)]Gal(b1-4)Glc
# How it was run: as §1
# [3] = target: Fuc(a1-3)[Gal3S(b1-4)]GlcNAc6S
# How it was run: as §1
# Gal(a1-3)Gal(b1-4)GlcNAc = target: Gal(a1-3)Gal(b1-4)GlcNAc
# How it was run: as §1
# Gal(a1-6)Glc = target: Gal(a1-6)Glc
# How it was run: as §1
# [4] = target: Gal(b1-3)GlcNAc(a1-6)Gal(b1-4)GlcNAc
# How it was run: as §1
# [5] = target: Gal(b1-3)[Fuc(a1-4)]GlcNAc(b1-6)GalNAc
# How it was run: as §1
# Gal(b1-4)Glc = target: Gal(b1-4)Glc
# How it was run: as §1
# [6] = target: Gal(b1-4)GlcNAc(b1-2)Man(a1-3)[Gal(b1-4)GlcNAc(b1-2)Man(a1-6)][GlcNAc(b1-4)]Man(b1-4)GlcNAc(b1-4)[Fuc(a1-6)]GlcNAc
# How it was run: as §1
# [7] = target: Gal(b1-4)GlcNAc(b1-2)Man(a1-6)[GlcNAc(b1-2)Man(a1-3)]Man(b1-4)GlcNAc(b1-4)GlcNAc
# How it was run: as §1
# [8] = target: Gal(b1-4)GlcNAc(b1-2)Man(a1-6)[Man(a1-3)]Man(b1-4)GlcNAc(b1-4)GlcNAc
# How it was run: as §1
# [9] = target: Gal(b1-4)GlcNAc(b1-2)[Gal(b1-4)GlcNAc(b1-6)]Man(a1-6)[Gal(b1-4)GlcNAc(b1-2)Man(a1-3)]Man(b1-4)GlcNAc(b1-4)GlcNAc
# How it was run: as §1
# [10] = target: Gal(b1-4)GlcNAc(b1-3)Gal(b1-4)GlcNAc
# How it was run: as §1
# [11] = target: Gal(b1-4)GlcNAc(b1-3)Gal(b1-4)GlcNAc(b1-2)Man(a1-3)[Gal(b1-4)GlcNAc(b1-3)Gal(b1-4)GlcNAc(b1-2)Man(a1-6)]Man(b1-4)GlcNAc(b1-4)GlcNAc
# How it was run: as §1
# [12] = target: Gal(b1-4)GlcNAc(b1-3)Gal(b1-4)GlcNAc(b1-2)[Gal(b1-4)GlcNAc(b1-3)Gal(b1-4)GlcNAc(b1-6)]Man(a1-6)[Gal(b1-4)GlcNAc(b1-3)Gal(b1-4)GlcNAc(b1-2)Man(a1-3)]Man(b1-4)GlcNAc(b1-4)[Fuc(a1-6)]GlcNAc
# How it was run: as §1
# [13] = target: Gal(b1-4)GlcNAc(b1-3)Gal(b1-4)GlcNAc(b1-3)Gal(b1-4)GlcNAc(b1-2)[Gal(b1-4)GlcNAc(b1-3)Gal(b1-4)GlcNAc(b1-3)Gal(b1-4)GlcNAc(b1-6)]Man(a1-6)[Gal(b1-4)GlcNAc(b1-3)Gal(b1-4)GlcNAc(b1-3)Gal(b1-4)GlcNAc(b1-2)Man(a1-3)]Man(b1-4)GlcNAc(b1-4)[Fuc(a1-6)]GlcNAc
# How it was run: as §1
# [14] = target: Gal(b1-4)GlcNAc(b1-3)Gal(b1-4)GlcNAc(b1-3)Gal(b1-4)GlcNAc(b1-3)Gal(b1-4)GlcNAc(b1-2)Man(a1-3)[Gal(b1-4)GlcNAc(b1-3)Gal(b1-4)GlcNAc(b1-3)Gal(b1-4)GlcNAc(b1-3)Gal(b1-4)GlcNAc(b1-2)Man(a1-6)]Man(b1-4)GlcNAc(b1-4)GlcNAc
# How it was run: as §1
# [15] = target: Gal(b1-4)GlcNAc(b1-3)Gal(b1-4)GlcNAc(b1-3)Gal(b1-4)GlcNAc(b1-3)Gal(b1-4)GlcNAc(b1-2)[Gal(b1-4)GlcNAc(b1-3)Gal(b1-4)GlcNAc(b1-3)Gal(b1-4)GlcNAc(b1-3)Gal(b1-4)GlcNAc(b1-6)]Man(a1-6)[Gal(b1-4)GlcNAc(b1-3)Gal(b1-4)GlcNAc(b1-3)Gal(b1-4)GlcNAc(b1-3)Gal(b1-4)GlcNAc(b1-2)Man(a1-3)]Man(b1-4)GlcNAc(b1-4)[Fuc(a1-6)]GlcNAc
# How it was run: as §1
# [16] = target: Gal(b1-4)GlcNAc(b1-3)Gal(b1-4)GlcNAc(b1-3)Gal(b1-4)GlcNAc(b1-3)Gal(b1-4)GlcNAc(b1-3)Gal(b1-4)GlcNAc(b1-2)Man(a1-3)[Gal(b1-4)GlcNAc(b1-3)Gal(b1-4)GlcNAc(b1-3)Gal(b1-4)GlcNAc(b1-3)Gal(b1-4)GlcNAc(b1-3)Gal(b1-4)GlcNAc(b1-2)Man(a1-6)]Man(b1-4)GlcNAc(b1-4)GlcNAc
# How it was run: as §1
# [17] = target: Gal(b1-4)GlcNAc(b1-3)Gal(b1-4)GlcNAc(b1-3)Gal(b1-4)GlcNAc(b1-3)Gal(b1-4)GlcNAc(b1-3)Gal(b1-4)GlcNAc(b1-2)Man(a1-3)[Gal(b1-4)GlcNAc(b1-3)Gal(b1-4)GlcNAc(b1-3)Gal(b1-4)GlcNAc(b1-3)Gal(b1-4)GlcNAc(b1-3)Gal(b1-4)GlcNAc(b1-2)Man(a1-6)]Man(b1-4)GlcNAc(b1-4)[Fuc(a1-6)]GlcNAc
# How it was run: as §1
# [18] = target: Gal(b1-4)GlcNAc(b1-3)Gal(b1-4)GlcNAc(b1-3)Gal(b1-4)GlcNAc(b1-3)Gal(b1-4)GlcNAc(b1-3)Gal(b1-4)GlcNAc(b1-2)[Gal(b1-4)GlcNAc(b1-3)Gal(b1-4)GlcNAc(b1-3)Gal(b1-4)GlcNAc(b1-3)Gal(b1-4)GlcNAc(b1-3)Gal(b1-4)GlcNAc(b1-6)]Man(a1-6)[Gal(b1-4)GlcNAc(b1-3)Gal(b1-4)GlcNAc(b1-3)Gal(b1-4)GlcNAc(b1-3)Gal(b1-4)GlcNAc(b1-3)Gal(b1-4)GlcNAc(b1-2)Man(a1-3)]Man(b1-4)GlcNAc(b1-4)[Fuc(a1-6)]GlcNAc
# How it was run: as §1
# [19] = target: Gal(b1-4)GlcNAc(b1-6)Gal(b1-4)GlcNAc
# How it was run: as §1
# [20] = target: Gal(b1-4)GlcNAc(b1-6)GalNAc
# How it was run: as §1
# Gal3S4S(b1-4)GlcNAc = target: Gal3S4S(b1-4)GlcNAc
# How it was run: as §1
# Gal6S(b1-4)Glc = target: Gal6S(b1-4)Glc
# How it was run: as §1
# Gal6S(b1-4)Glc6S = target: Gal6S(b1-4)Glc6S
# How it was run: as §1
# Gal6S(b1-4)GlcNAc = target: Gal6S(b1-4)GlcNAc
# How it was run: as §1
binder,measurement,setting,value
B1,glycan array binding signal (z-score),[1],-0.229
same,glycan array binding signal (z-score),[2],-0.234
same,glycan array binding signal (z-score),[3],-0.161
same,glycan array binding signal (z-score),Gal(a1-3)Gal(b1-4)GlcNAc,-0.008
same,glycan array binding signal (z-score),Gal(a1-6)Glc,-0.007
same,glycan array binding signal (z-score),[4],-0.078
same,glycan array binding signal (z-score),[5],-0.177
same,glycan array binding signal (z-score),Gal(b1-4)Glc,-0.134
same,glycan array binding signal (z-score),[6],-0.232
same,glycan array binding signal (z-score),[7],-0.223
same,glycan array binding signal (z-score),[8],-0.182
same,glycan array binding signal (z-score),[9],0.12
same,glycan array binding signal (z-score),[10],0.139
same,glycan array binding signal (z-score),[11],0.484
same,glycan array binding signal (z-score),[12],2.44
same,glycan array binding signal (z-score),[13],3.33
same,glycan array binding signal (z-score),[14],2.62
same,glycan array binding signal (z-score),[15],3.79
same,glycan array binding signal (z-score),[16],3.01
same,glycan array binding signal (z-score),[17],2.83
same,glycan array binding signal (z-score),[18],4.71
same,glycan array binding signal (z-score),[19],1.43
same,glycan array binding signal (z-score),[20],0.008
same,glycan array binding signal (z-score),Gal3S4S(b1-4)GlcNAc,-0.241
same,glycan array binding signal (z-score),Gal6S(b1-4)Glc,6.7
same,glycan array binding signal (z-score),Gal6S(b1-4)Glc6S,11.8
same,glycan array binding signal (z-score),Gal6S(b1-4)GlcNAc,5.69
